# Measured values: PubChem BioAssay AID1529 (NMMLSC, 2009)
# Screen size: about 290,000 compounds; about 4,200 (1.4%) were called active.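 Rule for the calls: active = binding response more than 3 SD above or below the average of its plate-row segment, actives on both sides; inconclusive = wells at one plate position flagged as instrument error; inactive = the rest.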 This excerpt belongs to a sample that is enriched for actives.
# Biological target: Mitogen-activated protein kinase kinase kinase 3 (Homo sapiens) (UniProt Q99759)
# Sequence (Q99759 whole entry, looked up): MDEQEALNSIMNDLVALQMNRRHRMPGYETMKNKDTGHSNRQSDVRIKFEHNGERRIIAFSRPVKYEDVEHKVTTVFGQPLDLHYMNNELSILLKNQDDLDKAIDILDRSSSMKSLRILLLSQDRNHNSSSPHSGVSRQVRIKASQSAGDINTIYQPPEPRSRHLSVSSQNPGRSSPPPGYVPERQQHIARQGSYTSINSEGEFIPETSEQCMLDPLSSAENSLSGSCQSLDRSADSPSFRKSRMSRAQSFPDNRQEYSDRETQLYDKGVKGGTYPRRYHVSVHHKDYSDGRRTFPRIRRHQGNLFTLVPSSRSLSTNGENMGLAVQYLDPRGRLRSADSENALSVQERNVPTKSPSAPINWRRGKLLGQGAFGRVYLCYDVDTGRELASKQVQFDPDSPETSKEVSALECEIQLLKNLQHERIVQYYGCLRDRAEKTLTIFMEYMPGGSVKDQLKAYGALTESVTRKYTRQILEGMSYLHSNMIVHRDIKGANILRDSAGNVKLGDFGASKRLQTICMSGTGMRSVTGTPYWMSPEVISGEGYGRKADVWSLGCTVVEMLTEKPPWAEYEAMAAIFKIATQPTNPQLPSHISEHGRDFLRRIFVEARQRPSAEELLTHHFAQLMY
# Assay: modulators of MEKK3-MEK5 PB1 binding, primary screen, biochemical, wildtype MEKK3, multiplex bead flow cytometry, Alexa488-MEK5 (AID 1529);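 note: Alexa488 bead fluorescence after subtracting the streptavidin-only scavenger bead signal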
# Conditions: bead-based flow cytometry, Alexa488-MEK5 binding to MEKK3; at 10 µM; actives lie on both sides; 0 = blocked by unlabeled MEK5, 100 = vehicle
row,Compound,binding response (% of control)
1,Cc1ccccc1OCC(=O)Nc1ccc(N2CCN(C(=O)C(C)C)CC2)c(Cl)c1,122% (active)
2,Cc1[nH]c2ccc(S(N)(=O)=O)cc2c1C,81% [inhibitor] (active)
3,Cc1nc2nc3c(cn2n1)C(=O)CC(c1ccccc1)C3 (stereo unspecified),95% (inactive)
4,CCc1ccc2nc(Nc3ncc(C(C)=O)c(C)n3)nc(C)c2c1,49% [inhibitor] (active)
5,COc1ccc(S(=O)(=O)N2CN(CCc3ccc(OC)c(OC)c3)c3nc4ccccc4nc32)cc1,64% [inhibitor] (active)
6,COC(=O)C1(CCSC)NC(c2ccc(OC)cc2OC)C2C(=O)N(c3cccc(C(C)=O)c3)C(=O)C21 (stereo unspecified),101% (inactive)
7,O=c1c2ccccc2c(-c2ccccc2)nn1Cc1ccccc1,134% (active)
8,COCCNC(=O)c1ccccc1NS(=O)(=O)c1ccc(C)c([N+](=O)[O-])c1,101% (inactive)
9,Cc1ccc(SCC(=O)Nc2ccc3c(c2)OCCO3)cc1,127% (inactive)
10,CCOc1ccc(Nc2nc(Cl)nc(N3CCN(c4ccc(OC)cc4)CC3)n2)cc1,103% (inactive)
11,O=C(NCCCN1CCCCCC1)c1ccc(N2CCCC2=O)cc1,108% (inactive)
12,O=C(Cc1cccs1)Nc1cccc(-c2nc3ccccc3[nH]2)c1,107% (inactive)
13,CCOC(=O)COn1c(=O)c(-c2ccc(OCC)cc2)[n+]([O-])c2ccccc21,109% (inactive)
14,Cc1ccccc1Cn1c(=O)[nH]c2ccccc21,52% (inactive)
15,CCOC(=O)/C=c1\s/c(=C\c2ccc(C#N)cc2)c(=O)n1CC(=O)Nc1cccc(C)c1C,102% (inactive)
16,COc1ccc(C(=O)C[n+]2ccc(N)c(C)c2C)cc1,92% (inactive)
17,CC(=O)Nc1cccc(OCC(=O)/C=C2\N(C)c3ccccc3C2(C)C)c1,62% [inhibitor] (active)
18,COC(=O)Cn1cnc2scc(-c3ccc(C)c(C)c3)c2c1=O,105% (inactive)
19,COc1ccc(C(=O)COC(=O)CNC(=O)c2cccs2)cc1Br,99% (inactive)
20,CCCc1nnc(NC(=O)CCC(=O)NC2CC2)s1,96% (inactive)
21,CCCCC1(C(=O)OCC)NC(c2ccc(O)cc2)C2C(=O)N(c3ccccc3)C(=O)C21 (stereo unspecified),104% (inactive)

row,Compound,binding response (% of control)
1,CC(=O)Nc1ccc(Oc2ccc3c(c2)C(=O)NC3=O)cc1,105% (inactive)
2,CN(Cc1ccccc1)C(=O)c1ccc(COc2ccccc2)cc1,109% (inactive)
3,COc1ccc(Cl)cc1NC(=O)C(C)N1CCc2ccccc21 (stereo unspecified),100% (inactive)
4,COc1ccc(C(=O)CCc2ccccc2O)c(OC)c1,97% (inactive)
5,C/C(=N\NC(=O)Cc1ccc(F)cc1)c1ccc(F)cc1,98% (inactive)
6,O=C(O)c1cc(Cl)c(Cl)cc1C(=O)Nc1cccc2ncccc12,128% (active)
7,O=C(CCc1nnc2ccc(NCCCN3CCCC3=O)nn12)NCc1ccccc1Cl,101% (inactive)
8,O=C(CNC(=O)c1ccc(Br)o1)NCC1CCCO1 (stereo unspecified),102% (inactive)
9,N=C1/C(=C/c2cccn2-c2cccc([N+](=O)[O-])c2)C(=O)N=C2SC=CN12,135% (active)
10,OCCNc1nc(Nc2ccc(Cl)c(Cl)c2)nc2ccccc12,111% (inactive)
11,CCO[C@@H]1OC(C(=O)N2CCOCC2)=C[C@H](C)[C@H]1CCCO,99% (inactive)
12,OCc1ccc(OCCCOc2cccc3cccnc23)cc1,106% (inactive)
13,COc1ccc(/C=N/N=C2/C(=O)Nc3ccccc32)cc1O,100% (inactive)
14,c1ccc(CCc2nc(-c3ccncc3)no2)cc1,105% (inactive)
15,COC(=O)c1cccc(N(C(=O)CNC(=O)c2cccs2)C(C(=O)NCC2CCCO2)c2ccc(OC)c(OC)c2)c1 (stereo unspecified),100% (inactive)
16,CC(C)(C)C(=O)Nc1ccc(-c2cn3cccnc3n2)cc1,107% (inactive)
17,Cc1onc(-c2ccccc2Cl)c1C(=O)OCC(=O)c1ccccc1,1% [inhibitor] (active)
18,N/C(=N\OS(=O)(=O)c1cccc([N+](=O)[O-])c1)c1ccncc1,145% (active)
19,Cc1cc(=O)oc2c3c(cc(OCC(=O)N[C@H](C(=O)O)c4ccccc4)c12)OC(C)(C)CC3,97% (inactive)
20,Cc1cccc(OCC(=O)Nc2ccc(C(=O)O)cc2NC(=O)COc2cccc(C)c2)c1,105% (inactive)
21,O=C(NCc1ccco1)c1ccc(Cn2c(=O)c3sccc3n(Cc3ccc(F)cc3)c2=O)cc1,115% (inactive)

row,Compound,binding response (% of control)
1,COc1cc(S(=O)(=O)Nc2ncn[nH]2)ccc1Cl,102% (inactive)
2,CC(=O)Nc1ccc(N2CCOCC2)c(C(=O)Nc2cccc(C)c2)c1,2% [inhibitor] (active)
3,COc1ccc(C(=O)CSc2nnc(COc3ccccc3)n2Cc2ccco2)cc1,102% (inactive)
4,Cc1c(C)n(Cc2ccc(Cl)cc2)c2ccc(C(=O)NCCCN3CCOCC3)cc12,106% (inactive)
5,O=C(Cn1cnc([N+](=O)[O-])n1)NCCc1ccccc1,102% (inactive)
6,CCOC(=O)c1cc2c(nc1NC(=S)Nc1ccccc1)CC(C)(CC)OC2 (stereo unspecified),128% (active)
7,Cc1nc(SCC(=O)NC2CCCC2)[nH]c(=O)c1C,101% (inactive)
8,NC(=O)c1c(NC(=O)c2ccccc2)sc2c1CCCC2,102% (inactive)
9,O=C(COC(=O)c1ccccc1)Nc1cccc(S(=O)(=O)N2CCOCC2)c1,104% (inactive)
10,CCC(=O)N1CCN(c2ccccc2NC(=O)COc2cccc(C)c2C)CC1,102% (inactive)
11,Cc1ccc(Cn2c(C)c3cnn(CC(=O)NCc4ccccn4)c(=O)c3c2C)cc1,100% (inactive)
12,CCc1cccc(CC)c1NC(=S)NCc1ccc2[nH]c(C)cc2c1,106% (inactive)
13,CC1CCC(NC(=O)c2ccc(N3CCCC3=O)cc2)CC1 (stereo unspecified),104% (inactive)
14,CCO[C@H]1OC(C(=O)N2CCOCC2)=C[C@@H](c2ccc3c(c2)OCO3)[C@@H]1CCCO,81% [inhibitor] (active)
15,O=C(c1cccs1)N(C(=O)c1cccs1)c1ccccn1,94% (inactive)
16,COc1ccc(S(=O)(=O)Nc2ccc3oc(C)c(C(C)=O)c3c2)cc1,122% (active)
17,CC(=O)Cn1cnc2c(cnn2-c2ccccc2)c1=O,102% (inactive)
18,O=[N+]([O-])c1ccccc1/C=C/CN1CCC(O)CC1,105% (inactive)
19,COC(=O)c1cc(NC(=O)c2cccnc2)ccc1N1CCOCC1,102% (inactive)
